This note sets out measurements from PubChem BioAssay.

Activity calls are given as the source filed them. The rule behind the calls is not given here.

In this test the target is Pantothenate synthetase (Mycobacterium tuberculosis (strain ATCC 25618 / H37Rv)) (UniProt P9WIL5). Nature of the test: Coupled enzyme confirmation of inhibitors against recombinant Mtb PanC (AID 375).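 Note: 0% = full reaction with vehicle and 100% = no enzyme background.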 As to conditions: coupled enzyme assay; at 10 µM, stronger effect = higher value.
Sequence of Pantothenate synthetase (Mycobacterium tuberculosis (strain ATCC 25618 / H37Rv)) (P9WIL5 whole entry, looked up): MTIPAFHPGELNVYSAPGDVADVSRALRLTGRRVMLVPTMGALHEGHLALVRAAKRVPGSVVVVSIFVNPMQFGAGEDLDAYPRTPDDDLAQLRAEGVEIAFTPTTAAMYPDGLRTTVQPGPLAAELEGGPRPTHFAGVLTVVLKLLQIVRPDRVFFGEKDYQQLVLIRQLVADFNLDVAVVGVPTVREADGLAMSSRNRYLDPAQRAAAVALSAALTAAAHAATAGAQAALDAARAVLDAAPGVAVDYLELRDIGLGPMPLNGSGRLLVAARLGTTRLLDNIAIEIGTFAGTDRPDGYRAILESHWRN
`CCCCOC(=O)n1c(SCC(=O)N(CC)CC)nc2ccccc21`: the inhibition (commonly the share of the control response that was lost under treatment) is 0% (inactive).

With `COc1cc(C(c2sc3nc(C)nn3c2O)N2CC(C)CC(C)C2)cc(OC)c1OC` (configuration not stated), the inhibition is 0% (inactive).

`Cc1ccc(S(=O)(=O)NCC(c2cccnc2)N(C)C)cc1` (configuration not stated): the inhibition is 3% (inactive).

`Cc1cc(Br)ccc1NC(=O)CCN1C(=O)c2ccncc2C1=O`: the inhibition was 0% (inactive).

On to `CCC(=O)Nc1nn(C)c2nc3c(C)cccc3cc12`, for which the inhibition was 0% (inactive).

`CCN(C(=O)c1cccs1)c1nnc(-c2ccncc2)s1`: the inhibition was 0% (inactive).

Turning to `CC(=O)c1ccc(NC(=O)c2noc3c2CCCCC3)cc1`, the inhibition is 1% (inactive).

As to `Cc1ccccc1NS(=O)(=O)c1cc(S(C)(=O)=O)ccc1Cl`, the inhibition is 0% (inactive).

In the case of `CC(=O)C1=C(O)C(=O)N(c2ccc(C(=O)O)cc2)C1c1ccccc1` (configuration not stated), the inhibition was 0% (inactive).

On to `Cc1nnc2n(-c3ccc(Cl)cc3)c(=O)c3c4c(sc3n12)CN(C)CC4`, for which the inhibition was 3% (inactive).

As for `O=C1NC(=O)C(c2ccccc2)(c2ccccc2)N1`, the inhibition is 0% (inactive).

For `C#CCNc1c(C)c(C)nc2ncnn12`, the inhibition was 4% (inactive).

Turning to `Fc1cccc(Nc2cc(-n3cccn3)ncn2)c1`, the inhibition was 3% (inactive).

Consider `COc1ccccc1N1CCN(C(=O)c2cc(C3CC3)on2)CC1`, for which the inhibition is 3% (inactive).

Regarding `C=CCn1c(=O)/c(=C/c2ccc(O)cc2)s/c1=C(/C#N)c1nnc2n1CCCCC2`, the inhibition is 0% (inactive).

As to `CCOC(=O)C(NC(=O)c1ccccc1)(Nc1cc(C)on1)C(F)(F)F` (configuration not stated), the inhibition was 0% (inactive).

Take `Cc1cccc(-n2ccnc2SCC(=O)Nc2cc(C)on2)c1`: the inhibition was 1% (inactive).

With `CC(C)(C)SCCNC(=O)CSc1ccccc1`, the inhibition is 7% (inactive).

`Cc1cc(C)n(CC(=O)NC2CCCCC2)n1`: the inhibition was 0% (inactive).

Regarding `O=C(Nc1ccc(S(=O)(=O)N2CCCCCC2)cc1)c1ccco1`, the inhibition is 2% (inactive).

Turning to `O=C1CC(c2ccccc2)n2nc(NC(=O)c3ccccn3)nc2N1` (configuration not stated), the inhibition was 0% (inactive).

For `COc1ccc(C)cc1S(=O)(=O)N(C)CC(=O)Nc1ccc2c(c1)OCCO2`, the inhibition is 2% (inactive).
